From PubChem BioAssay come the findings set out here.

The structures appear in SMILES notation.

Sequence of Albumin (Bos taurus) (P02769 whole entry, looked up): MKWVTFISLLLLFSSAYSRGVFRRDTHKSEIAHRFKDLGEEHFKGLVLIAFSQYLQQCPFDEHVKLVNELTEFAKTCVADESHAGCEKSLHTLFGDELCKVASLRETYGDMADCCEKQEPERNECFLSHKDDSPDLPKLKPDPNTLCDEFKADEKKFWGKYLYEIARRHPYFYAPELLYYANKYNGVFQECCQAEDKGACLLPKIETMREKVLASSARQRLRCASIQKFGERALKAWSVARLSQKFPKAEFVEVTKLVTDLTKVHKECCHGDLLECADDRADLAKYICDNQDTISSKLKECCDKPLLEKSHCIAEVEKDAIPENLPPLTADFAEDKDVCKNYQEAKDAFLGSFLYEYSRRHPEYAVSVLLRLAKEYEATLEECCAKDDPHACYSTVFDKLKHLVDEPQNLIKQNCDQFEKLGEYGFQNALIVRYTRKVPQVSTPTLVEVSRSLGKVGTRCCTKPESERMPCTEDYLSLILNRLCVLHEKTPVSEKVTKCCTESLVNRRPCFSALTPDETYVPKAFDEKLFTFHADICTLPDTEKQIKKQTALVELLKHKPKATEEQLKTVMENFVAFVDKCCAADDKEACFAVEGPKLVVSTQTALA

The assay addresses Albumin (Bos taurus) (UniProt P02769). Kind of assay: compounds binding labelled BSA control protein – biochemical, small-molecule microarray, Alexa647 label, 635/667 nm fluorescence, artefact control for SMM control protein annotation, profiling panel (AID 1118).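 Note: score merges 667 nm emission intensity and signal-to-noise per printed compound spot.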 The note with it: BSA-A647 binding, fluorescence 635 nm, higher = more signal.
Regarding `CCCC=C(CCC)[C@@H](NS(=O)(=O)c1ccc(-c2ccccc2)cc1)c1ccc(C(=O)OC)cc1`, the composite z-score was -0.0722.

`COc1ccc([Si](C)(C)[C@@H]2[C@@H](CC(=O)N(CCO)Cc3ccccc3)O[C@]3(C(=O)N(Cc4cccc(N5CCC5=O)c4)c4ccccc43)[C@H]2C)cc1` came in with a composite z-score of 0.047.

Consider `CCC1=C2CN(Cc3ccccc3Br)[C@@H]([C@@H](O)Cc3ccccc3)C2C=CCC1` (some centres undefined), for which the composite z-score was found to be 0.714.

`CO[C@H]1COC(=O)[C@H](C)COC(=O)[C@H](Cc2ccccc2)NC(=O)CC=C[C@H]1C` displayed a composite z-score of -1.16.

Regarding `Cc1ccc(S[C@]2(C(=O)NC3CC3)CC(=O)N(Cc3cc(C(F)(F)F)cc(C(F)(F)F)c3)[C@@H]2c2ccc(CO)cc2)cc1`, the composite z-score amounted to 0.371.

Consider `CCCC[C@@H]1C[C@H]1[C@@H](NC(=O)c1cccs1)c1ccc(Cl)cc1`, for which the composite z-score turned out to be 0.804.

`COC(=O)C(CC#Cc1ccc2c(c1)[C@]1(C(=O)N2)[C@H](C(=O)N2CCCCCCC2)[C@H]2C(=O)O[C@H](c3ccccc3)[C@H](c3ccccc3)N2[C@@H]1c1ccc(O)cc1)C(=O)OC` displayed a composite z-score of -0.264.

Compound `CC(C)N1CC=CC23O[C@@H]4/C=C\CCCOC(=O)C4[C@H]2C(=O)N(CCO)[C@@H]3C1=O` (some centres undefined) had a composite z-score of 0.767.

On to `O=C1O[C@H](c2ccccc2)[C@H](c2ccccc2)N2[C@H]1[C@@H](C(=O)NC[C@H](O)c1ccccc1)[C@]1(C(=O)Nc3ccc(C#CC4=CCCCC4)cc31)[C@H]2c1ccc(OCCO)cc1`, for which the composite z-score came to 0.534.

In turn, `Cc1ccc(S[C@]2(C(=O)NC(C)C)CC(=O)N(C3Cc4ccccc4C3)[C@@H]2c2ccc(CO)cc2)cc1` returned a composite z-score of 0.451.

In turn, `Cc1ccc(S[C@]2(C(=O)NCCCN(C)C)CC(=O)N(Cc3ccccc3)[C@@H]2c2ccc(CO)cc2I)cc1` yielded a composite z-score of 0.717.

With `COc1ccc([C@H]2C[C@H]3C(Br)=C[C@]2(OC)C(=O)[C@]32CO2)cc1`, the composite z-score came to 0.504.

As for `COC(=O)[C@H]1[C@@H]2COc3ccccc3[C@H]2N[C@H]1C(=O)OC`, the composite z-score came out at 0.235.

`C=CC[C@]1(C(N)=O)N=C(c2ccc(OCCCO)cc2)O[C@H]1c1ccccc1CN=[N+]=[N-]`: the composite z-score came out at 1.05.

`CC(C)[Si](OCC[C@H]1O[C@]2(C(=O)N(Cc3ccccc3)c3ccccc32)[C@@H](C)[C@@H]1[Si](C)(C)O)(C(C)C)C(C)C` registered a composite z-score of 0.114.

`CC(C)[Si](OCCCNS(=O)(=O)c1ccc(Br)cc1)(C(C)C)C(C)C` showed a composite z-score of 0.406.

`C=CCOC(=O)[C@@H]1[C@H]2C(=O)O[C@H](c3ccccc3)[C@H](c3ccccc3)N2[C@H](c2ccc(OCCOC(=O)[C@H]3C[C@H]4C(=O)N[C@@H](CCCCNC(C)=O)C(=O)N4[C@H]3c3ccc(O)cc3)cc2)[C@@]12C(=O)Nc1ccc(I)cc12` had a composite z-score of -0.239.

As for `C[C@]1(C(=O)NCCN2CCOCC2)c2ccccc2C(=O)N(Cc2ccccc2)[C@H]1c1ccc(CO)cc1`, the composite z-score is -0.0435.

As for `C=CCN(C(=O)C1N(c2ccc(CCO)cc2)C(=O)C2C(C(=O)O)C3C=CC21O3)C(C)(C)C` (centres undefined), the composite z-score is -1.21.

In turn, `CCOC(=O)C[C@H]1[C@H](OC(=O)Cc2ccc3c(c2)OCO3)[C@@H](NC(=O)c2ccc3ccccc3c2)c2cc(OCCCO)ccc2N1C(=O)Cc1ccc(OC)cc1` registered a composite z-score of 0.897.

For `COc1ccc([Si](C)(C)[C@H]2[C@H](CCO)O[C@@]3(C(=O)N(Cc4ccc(N5CCCCC5=O)cc4)c4ccccc43)[C@@H]2C)cc1`, the composite z-score came out at 0.643.

`COc1cc(CO)cc(I)c1O[C@H]1C=C(C(=O)NCCO)C[C@@H](N(CC2CCCCC2)C(=O)c2cc3ccccc3oc2=O)[C@@H]1O` yielded a composite z-score of -0.0129.

For `COC(=O)C1=CC(c2ccc(CO)cc2)=CC(C2CC2)N(Cc2sc3ccccc3c2Cl)C=C1C(=O)OC` (centres undefined), the composite z-score came to 0.971.

`CSCC[C@@H]1NC(=O)CC=C[C@@H](C)COC(=O)[C@H](CCSC)NC(=O)CC=C[C@@H](C)COC1=O` registered a composite z-score of -0.767.

Compound `COC(=O)[C@@]1(Cc2ccc(OC)cc2)[C@H]2c3cc(C(=O)N(C)C)n(CCc4ccc(OC)c(Br)c4)c3C[C@H]2CN1C(=O)c1ccccc1` displayed a composite z-score of 1.11.

Compound `COCC(=C=CC[C@H](O)c1ccc(OCCO)cc1)C[C@H](O)c1ccccn1` yielded a composite z-score of -0.769.

Regarding `O=C(NCc1ccccc1)[C@@]1(Cc2ccccc2)COC(c2ccc(OCCCO)cc2)=N1`, the composite z-score stood at 0.48.

As to `CO[C@@H]1COC(=O)[C@H](C)NC(=O)CC=C[C@@H](C)[C@H](OC)COC(=O)[C@H](C)NC(=O)CC=C[C@H]1C`, the composite z-score was -0.406.

As to `CCCC=C(CCC)[C@@H](NS(=O)(=O)c1ccc(C(F)(F)F)cc1)c1ccc(-c2ccccc2)cc1`, the composite z-score is 0.822.
